The values that follow come from PubChem BioAssay (NCI).

Among the test systems are DU-145 prostate; K-562 leukemia; MALME-3M melanoma; MDA-MB-231 breast; RXF 393 renal; SF-268 CNS; SF-295 CNS; SF-539 CNS; UACC-257 melanoma; M14 melanoma.
What all share (assay): NCI-60 one-dose screen, 48 h (100 = growth as untreated, 0 = no growth, -100 = all killed)
Common to all, as to settings: 10 µM unless noted

Several values for one entry are separate records, joined by “and”; a condition that tells them apart may be missing. Identical values can stand only once. Compounds without any hit were thinned out: in the full panel of roughly 83,000, 20% have a hit.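 Cells were grown in 96-well plates and exposed to the test compound at a single concentration for 48 hours; results are reported as percent growth, with values below 10 considered active.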 A number with no mark means an inactive call. Activity calls are given as the source filed them.

Regarding `COC(=O)C1=CCCN(C)C1`, the growth in the assay with DU-145 prostate is 111% and 112%; with K-562 leukemia, 93.2% and 104%; with MALME-3M melanoma, 96.2% and 109%; with MDA-MB-231 breast it was 115% and 107%; in the assay on RXF 393 renal, 102% and 106%; in the assay on SF-268 CNS, 116% and 104%. Further, the growth in the assay on SF-295 CNS is 97.9% and 98.3%; in the assay on SF-539 CNS it was 103% and 109%; in the assay with UACC-257 melanoma, 96.8%; in the assay with M14 melanoma, 98% and 100%.
Consider `C[N+]12CCC34C5=CC(=O)C(=O)C=C5[N+]5(C)C(=O)CC6OCC=C(C1)C(CC32)C6C45` (stereo not given), for which the growth in the assay with DU-145 prostate was 102%; in the assay on K-562 leukemia it was 97.6%; in the assay with MALME-3M melanoma it was 99.4%; in the assay with MDA-MB-231 breast, 97.6%; with RXF 393 renal, 93.1%; with SF-268 CNS it was 111%. Besides, the growth in the assay on SF-295 CNS is 93%; in the assay on SF-539 CNS it was 97.5%; in the assay on UACC-257 melanoma, 113%; in the assay with M14 melanoma it was 118%.
In the case of `O=C(Cc1ccccc1)NC(O)C(Cl)(Cl)Cl` (stereo not given), the growth was 118% in the assay with DU-145 prostate; 98.3% in the assay on K-562 leukemia; 115% in the assay with MALME-3M melanoma; 106% in the assay on MDA-MB-231 breast; 105% in the assay with RXF 393 renal; 104% with SF-268 CNS. Further, the growth in the assay on SF-295 CNS was 103%; in the assay with SF-539 CNS, 108%; in the assay on UACC-257 melanoma it was 103%; in the assay with M14 melanoma, 101%.
In the case of `CC[C@H](C)[C@H](NC(=O)[C@H]1CCCCN1C)C(=O)N(C)[C@H](C(=O)NC12CC(C(=O)N[C@@H](Cc3ccccc3)C[C@H](C)C(=O)OC)(C1)C2)C(C)C`, the growth was 105% in the assay with DU-145 prostate; 98.2% in the assay on K-562 leukemia; 106% in the assay with MALME-3M melanoma; 110% with MDA-MB-231 breast; 108% in the assay with RXF 393 renal; 90.2% with SF-268 CNS. Besides, the growth was 102% with SF-295 CNS, 100% with SF-539 CNS, 102% with UACC-257 melanoma and 101% in the assay with M14 melanoma.
For `CSc1cc(/C=C(\C)[C@@H]2C[C@@H]3O[C@]3(C)CCC[C@H](C)[C@H](O)[C@@H](C)C(=O)C(C)(C)[C@@H](O)CC(=O)O2)n(CCNC(=O)OC(C)(C)C)n1`, the growth in the assay with DU-145 prostate is 58%; in the assay on K-562 leukemia it was 36.4%; with MALME-3M melanoma, 78.7%; in the assay on MDA-MB-231 breast, 63.8%; in the assay with RXF 393 renal it was 63.6%; in the assay with SF-268 CNS, 70.6%. In addition, the growth with SF-295 CNS is 73.5%; in the assay on SF-539 CNS, 54%; in the assay with UACC-257 melanoma it was 91.9%; with M14 melanoma, 56.7%.
Consider `C[C@]12C[C@H](c3ccoc3)OC(=O)[C@H]1CC[C@@]1(C)[C@@H]2[C@H]2C=C[C@]1(O)C(=O)O2`, for which the growth with DU-145 prostate was 109%; in the assay with K-562 leukemia, 76.9%; in the assay with MALME-3M melanoma, 101%; with MDA-MB-231 breast, 102%; with RXF 393 renal, 102%; in the assay with SF-268 CNS, 98.3%. In addition, the growth in the assay on SF-295 CNS is 91.1%; in the assay on SF-539 CNS, 92.4%; in the assay on UACC-257 melanoma, 86.2%; in the assay on M14 melanoma, 87.6%.
Consider `C[N+]1(CC#CC[N+]2(C)CCCC2)CCCC1`, for which the growth with DU-145 prostate is 106%; in the assay with K-562 leukemia it was 106%; with MALME-3M melanoma it was 99%; with MDA-MB-231 breast, 102%; in the assay with RXF 393 renal, 103%; in the assay on SF-268 CNS it was 95.9%. For the same compound, the growth was 98.6% with SF-295 CNS, 105% in the assay on SF-539 CNS, 105% with UACC-257 melanoma and 103% in the assay with M14 melanoma.
For `O=C1c2ccccc2C(=O)N1N1CC1c1ccccc1` (stereo not given), the growth is 109% with DU-145 prostate; 97.7% in the assay with K-562 leukemia; 91.9% in the assay with MALME-3M melanoma; 118% with MDA-MB-231 breast; 107% with RXF 393 renal; 104% with SF-268 CNS. Besides, the growth in the assay on SF-295 CNS was 104%; in the assay on SF-539 CNS, 102%; with UACC-257 melanoma, 101%; with M14 melanoma it was 100%.
Consider `Cc1nc2ccccc2c(=O)n1-c1ccccc1F`, for which the growth in the assay with DU-145 prostate is 109%; with K-562 leukemia it was 104%; in the assay on MALME-3M melanoma, 112%; with MDA-MB-231 breast it was 107%; with RXF 393 renal, 96.5%; in the assay with SF-268 CNS, 100%. Also, the growth was 98.3% with SF-295 CNS, 95.4% in the assay on SF-539 CNS, 77% in the assay with UACC-257 melanoma and 99.4% in the assay with M14 melanoma.
`C/C(=C\c1ccn(-c2ccc(N)c(C(F)(F)F)c2)n1)[C@@H]1C[C@@H]2O[C@]2(C)CCC[C@H](C)[C@H](O)[C@@H](C)C(=O)C(C)(C)[C@@H](O)CC(=O)O1`: the growth with DU-145 prostate was -12.7% (active); in the assay on K-562 leukemia, 11.9%; with MALME-3M melanoma, 51.7%; in the assay with MDA-MB-231 breast, 22.8%; in the assay with RXF 393 renal it was 8.01% (active); in the assay on SF-268 CNS, 36%. The growth is 15.1% in the assay with SF-295 CNS, -8.5% (active) in the assay with SF-539 CNS, 64.3% with UACC-257 melanoma and 21.7% in the assay with M14 melanoma.
Take `C/C(=C\c1ccn(-c2ccc(N)cc2F)n1)[C@@H]1C[C@@H]2O[C@]2(C)CCC[C@H](C)[C@H](O)[C@@H](C)C(=O)C(C)(C)[C@@H](O)CC(=O)O1`: the growth in the assay on DU-145 prostate was -19.4% (active); in the assay with K-562 leukemia, 11.8%; with MALME-3M melanoma it was 30.9%; with MDA-MB-231 breast, 20.8%; in the assay with RXF 393 renal, -7.39% (active); in the assay with SF-268 CNS, 29.7%. Further, the growth with SF-295 CNS was 8.62% (active); in the assay on SF-539 CNS it was -4.08% (active); in the assay on UACC-257 melanoma, 56.3%; in the assay on M14 melanoma, -5.99% (active).
Regarding `Cc1cc(Br)c([N+](=O)[O-])cc1[N+](=O)[O-]`, the growth with DU-145 prostate is 89.4%; in the assay on K-562 leukemia, 75%; with MALME-3M melanoma, 128%; in the assay with MDA-MB-231 breast it was 97.8%; in the assay with RXF 393 renal, 103%; with SF-268 CNS it was 97.2%. Moreover, the growth in the assay with SF-295 CNS was 114%; in the assay with SF-539 CNS, 97.9%; with UACC-257 melanoma, 98.7%; in the assay on M14 melanoma, 96.2%.
